According to PubChem BioAssay AID793 (The Scripps Research Institute Molecular Screening Center, 2007):
Out of some 140,000 compounds screened, about 1,400 (1%) were called active. The entries come from a sample that favours actives as a whole. Unmarked numbers belong to inactive results. Rule as the data show it: active = inhibition above about 17%; inactive = the rest.

biological target: Neuropeptide Y receptor type 2 (Homo sapiens) (UniProt P49146); assay: NPY-Y2 receptor antagonists, primary screen, cell-based (AID 793); conditions: NPY-Y2 expressing cells, antagonist mode; at 2.7 µM; active compounds read high;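 also: 0% = vehicle with agonist challenge and 100% = reference antagonist with challenge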
Sequence (P49146 whole entry, looked up): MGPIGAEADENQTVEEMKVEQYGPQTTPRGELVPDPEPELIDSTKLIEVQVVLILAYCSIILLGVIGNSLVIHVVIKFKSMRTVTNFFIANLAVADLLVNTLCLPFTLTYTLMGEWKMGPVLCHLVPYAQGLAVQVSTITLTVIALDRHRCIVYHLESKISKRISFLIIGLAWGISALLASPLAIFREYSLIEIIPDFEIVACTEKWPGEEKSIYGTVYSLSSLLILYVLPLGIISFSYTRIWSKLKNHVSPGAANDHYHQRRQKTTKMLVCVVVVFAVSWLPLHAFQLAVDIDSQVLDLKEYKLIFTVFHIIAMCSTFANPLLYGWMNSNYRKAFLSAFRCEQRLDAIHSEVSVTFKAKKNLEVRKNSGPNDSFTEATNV

| SMILES | inhibition |
| --- | --- |
| Cc1ccccc1OC(=O)Cn1c(C(F)(F)F)nc2ccccc21 | 20.2% (active) |
| COCCN1C(=O)N[C@@H](c2ccccc2)C(C(=O)OC)=C1C | 1.37% |
| Cc1ccc(Cn2c(NC(=O)c3ccco3)nc3ccccc32)cc1 | 15.8% |
| C(=C\c1ccccc1)/CSc1nnc(-c2cccnc2)n1Cc1ccco1 | 7.64% |
| CCN(CC)S(=O)(=O)c1cccc(-c2n[nH]c(=S)n2/N=C/c2ccc(C(=O)OC)cc2)c1 | -0.07% |
| CCOc1ccc(NC(=O)c2ccc(CSc3nnnn3C)cc2)cc1 | 1.22% |
| Cc1ccc(CN2CCN(/N=C/c3cccnc3)CC2)c(C)c1 | 2.92% |
| FC(F)Oc1ccccc1NC(=S)Nc1cccc(Cl)c1Cl | 0.76% |
| O=C(Nc1ccccc1)OCc1cn(-c2ccc(Cl)cc2)nn1 | 12% |
| CCOc1ccccc1NC(=O)CCc1ccc(C)o1 | 1.25% |
| CCOc1cc(CNCc2ccccn2)ccc1OCC(=O)NC(C)(C)C | 2.66% |
| CCOC(=O)c1c(C)n(C)c2ccc(OC)c(NS(=O)(=O)CC)c12 | -1.01% |
| COc1ccc(C(=O)CSc2nnc(COc3ccccc3)n2Cc2ccco2)cc1 | 16.4% |
| Nc1nonc1-c1nc2ccccc2n1Cc1ccc(F)cc1 | 18.1% (active) |
| CCCCOc1ccc(C(=O)NN2CCN(C)CC2)cc1 | 0.95% |
| Cc1ccc2[nH]cc(CCNC(=O)c3ccc([N+](=O)[O-])cc3)c2c1 | -0.38% |
| COc1cc(C(=O)Nc2oc(-c3ccccc3)c(-c3ccccc3)c2C#N)cc(OC)c1OC | 0.05% |
| COc1ccc(-c2noc(-c3ccc(C)cc3)n2)cc1 | 2.85% |
| CCCCC1S/C(=N/N=C/c2cccs2)NC1=O (stereo unspecified) | 2.47% |
| Cc1cccc(OCCNC(=O)CSc2ccc(C(F)(F)F)cc2[N+](=O)[O-])c1 | 12.7% |
| O=C(NC(Nc1nc2ccc([N+](=O)[O-])cc2s1)(C(F)(F)F)C(F)(F)F)c1ccccc1 | 29.6% (active) |
| CCN(c1ccc(NC(=O)COC(=O)CCc2nc3ccccc3n2-c2ccccc2)cc1)C(C)C | -0.2% |
| COc1cc(OC)c(NC(=O)c2ccc(Br)o2)cc1Cl | -1.32% |
| CCCCN(CC)C(=O)c1ccccc1Oc1ccccc1 | 9.08% |
| CC(=O)c1c(Nc2ccccc2)sc(C(=O)c2ccccc2)c1C | 14.2% |
| CCCc1nc(SCC(=O)Nc2ccccc2OC)c2c(=O)n(C)c(=O)n(C)c2n1 | 21.6% (active) |
